Screens: PubChem BioAssay, National Center for Advancing Translational Sciences (NCATS)
Only some compounds are listed: those with a hit (about 6.8% of all), similar ones and a draw of the others.
TSG101-PTAP inh = blocks PTAP/TSG101 interaction to inhibit HIV-1 budding; 340,000 tested, under 10 active; Q99816; Potency, µM (series often up to 115 µM), for the others: at the top dose activity change, negative = inhibition, actives largely listed as inhibitors; Fluorescence polarization, FITC-PTAP peptide / Tsg101 binding; active means well fitted inhibition curve with a large enough effect in the main read-out, with a control signal flat, not every such curve was filed as active; inconclusive means small, poorly fitted or top-dose-only effect, or effect the other way, or a change in a side signal; inactive means no such curve, though single readings can be large or run the other way; further: % of control where 0% means no effect
Target sequence (Q99816 whole entry, looked up): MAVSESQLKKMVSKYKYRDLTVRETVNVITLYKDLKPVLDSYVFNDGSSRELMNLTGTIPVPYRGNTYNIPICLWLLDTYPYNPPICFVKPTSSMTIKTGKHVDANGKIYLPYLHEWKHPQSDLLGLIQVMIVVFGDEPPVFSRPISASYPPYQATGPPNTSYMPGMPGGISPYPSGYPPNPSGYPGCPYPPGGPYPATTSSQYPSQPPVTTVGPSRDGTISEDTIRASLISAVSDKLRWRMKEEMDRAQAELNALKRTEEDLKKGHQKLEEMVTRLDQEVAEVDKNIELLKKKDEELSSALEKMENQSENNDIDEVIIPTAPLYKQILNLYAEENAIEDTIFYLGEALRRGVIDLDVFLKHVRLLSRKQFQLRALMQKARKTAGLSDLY
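FP read-out: FITC-PTAP peptide, 50 nM final, binding Tsg101 binding domain, 10 uM final; 20 min, r.t.; 10 mM HEPES pH 7.5, 0.15 M NaCl, 0.01% Tween 20, 3 mM EDTA, 0.1 mM TCEP.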
SW480 rereplic = inducers of DNA re-replication in SW480 colon cancer cells. SW480 DNA re-replication, Hoechst DNA content imaging, 48 h. Potency, µM (top dose mostly 46.1 µM), without a hit: at the highest dose re-replication activation, hits mostly activators. 340,000 tested, 1.8% active. AID 624297; further: % of control where 0% means no effect; nearly all actives have a fitted effect of over 55% in size
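Cells (250 per well) received 23 nL compound or DMSO by pin tool and were kept 48 hr at 37 C, 5% CO2. Nuclei were then stained with Hoechst for 40 min and scanned for DNA content.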
MCF10A rereplic = induces DNA re-replication in MCF 10a normal breast cells | MCF 10A DNA re-replication, Hoechst nuclear intensity, 48 h | Potency, µM (series often up to 46.1 µM), for inactives: top-dose activity, positive = re-replication, actives largely listed as activators | 350,000 tested, 2.9% active | AID 624296; further: % of control where 0% means no effect; nearly all actives have a fitted effect of over 50% in size
KB-3-1 cytotox = kills parental KB-3-1 adenocarcinoma cells; KB-3-1 viability, CellTiter-Glo ATP luminescence, 72 h; Potency, µM (highest dose often 46.1 µM), most hits filed as cytotoxic; 400,000 tested, 1.4% active; further: on the % scale 0 is the no-effect control and ±100 the full control effect; nearly all actives have a fitted effect of over 60% in size
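Parental KB-3-1 viability, qHTS format: 72 h compound exposure, 37 °C; CellTiter-Glo; media-only wells and DMSO plates as controls; concentration-effect fits on corrected data.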
PINK1 expr mod = changes PINK1 expression. PINK1 immunofluorescence, high-content cytometry, 24 h. Potency, µM (doses to about 76.6 µM), for inactives: at the highest dose activation (PINK1 increase), usual class: activators. 410,000 tested, 0.2% active; active means well fitted activation curve with a large enough effect; inconclusive means small, poorly fitted or top-dose-only effect; cell line not stated here; further: % of control where 0% means no effect; nearly all actives have a fitted effect of over 65% in size
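Cells are seeded, rested 12 hours, then given compound at five concentrations or DMSO for 24 hours. After fixation, blocking and antibody staining, PINK1 amount and mitochondrial localization are scored; CCCP serves as control.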
KB-V1 MDR tox = kills drug-selected multidrug resistant KB-V1 cells | KB-V1 MDR cells viability, CellTiter-Glo, 72 h | Potency, µM (top dose mostly 46.1 µM), hits mostly cytotoxic | 400,000 tested, 3.4% active | AID 1347076; further: on the % scale 0 is the no-effect control and ±100 the full control effect; nearly all actives have a fitted effect of over 60% in size
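KB-V1, DMEM (no phenol red) + 10% FBS; cpd pin-transferred, titration series; 72 h, 37 degrees C; CellTiter-Glo, luminescence. Data normalized, curve-fit.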
Active calls of the source: *; i = inactive; ? = inconclusive; . = no result given; ! = not active in a repeat; [ ] = dose if it differs, or a comment. Unless noted, the call rests on the fitted dose curve; in most records, active means well fitted curve in the direction sought with a large enough effect; inconclusive means small, poorly fitted or top-dose-only effect, or another doubt; inactive means no such curve, though single readings can be large; an effect the other way counts as inactive or inconclusive. Potency means the concentration at half of the fitted maximal effect.

SMILES	TSG101-PTAP inh	SW480 rereplic	MCF10A rereplic	KB-3-1 cytotox	PINK1 expr mod	KB-V1 MDR tox
Cc1ccc(NC(=O)Cn2cccc2)cc1C	-7.1%	-2.3%	-3.5%	i	-3.7%[38.3 µM]	i
COc1ccc(S(=O)(=O)NCC(=O)Nc2ccc3c(c2)OCCO3)cc1OC	-1.8%	4.8%	0.7%	i	-0.3%	i
Nc1ccccc1C#CC(=O)c1ccccc1	-0.4%	?	8.2µM*	?	0.8%	i
Cc1nc(SCC(=O)Nc2ccc(F)cc2)c(C#N)c(C)c1CC(=O)c1ccc(Br)cc1	-5.5%	?	16.4µM*	16.4µM*	-0.1%	?
Cc1cc(C)nc(NC(=O)c2ccc([N+](=O)[O-])o2)n1	-4.9%	8.2µM*	13µM*	i	4.2%	i
COc1ccc(NC(=O)CCC(=O)c2cccs2)cc1S(=O)(=O)Nc1ccc(Cl)cc1	3.1%	-9.5%	-1.6%	?	4.0%	7.31µM*
O=C(c1ccc([N+](=O)[O-])cc1)N1CCc2ccccc2C1	-4.4%	2.9%	-3.1%	i	0.2%	i
CCOc1ccc(N(CC(=O)Nc2ccccc2C)S(=O)(=O)c2c(C)noc2C)cc1	0.0%	3.26µM*	2.59µM*	5.8µM*	7.8%	?
COc1cc(OC)cc(C(=O)NC(=S)Nc2ccc3c4c(cccc24)CC3)c1	-0.3%	2.2%	1.7%	i	?	i
CC(C)c1ccc(CN2CCN(C(=O)CCl)CC2)cc1	-3.3%	?	6.51µM*	?	-2.9%	?
O=C(CSc1nc2ccc(Nc3nc(N4CCOCC4)nc(N4CCOCC4)n3)cc2s1)N1CCOCC1	-0.2%	-6.8%	?	i	1.7%	i
CCc1ccc(N=C2NC(=O)/C(=C/c3cc(OC)c(OC)c(OC)c3)S2)cc1	-0.2%	?	11.6µM*	?	1.5%	?
O=C(CC(O)(c1ccccc1)c1ccccc1)Nc1ccccn1	-4.6%	-3.6%	14.7%	i	-1.4%	14.6µM*
Cc1ccc(OCCNCc2ccccc2)c(C)c1	1.0%	?	12.1%	i	12.4%	?
O=S(=O)(c1ccccc1C(F)(F)F)N1CCN(c2nc(-c3cccs3)nc3ccccc23)CC1	.	.	.	i	-0.4%	i
Cc1ccc(N2CC(NC(=O)c3cccs3)CC2=O)cc1C (stereo not given)	.	.	.	.	0.1%	.
Cc1nnc(N2CCN(c3ccccc3F)CC2)c2c1nnn2Cc1ccc(F)cc1	.	.	.	i	0.6%	?
COCCn1c(-c2ccc(Br)cc2)csc1=Nc1cccnc1	-1.3%	-6.7%	0.8%	14.6µM*	-1.0%	?
C[C@]12c3[nH]c4cc(-c5ccco5)ccc4c3CCN1C(=O)[C@@H](CC(=O)NCC13CC4CC(CC(C4)C1)C3)C[C@@H]2C(=O)N1CCOCC1	-10.2%	-2.8%	?	?	5.6%	23.1µM*
CC=Cc1cc2c(c(=O)o1)C(=O)C(O)C(C)O2 (stereo not given)	-6.0%	18.4µM*	11.6µM*	i	22.9%	i
CCN(c1ccccc1)c1nnc(NC(=O)Nc2ccc(C)cc2)s1	.	.	.	i	2.0%	i
COc1cccc(Nc2nc3ccc(C(=O)c4ccccc4)cc3n3c(C)nnc23)c1	.	.	.	i	-1.7%	i
O=C(N/N=C/c1cc(Cl)ccc1O)c1ccc(Br)cc1	0.6%	1.64µM*	13.8%	?	11.8%	?
COc1ccc(C(=O)c2cc([N+](=O)[O-])ccc2N2CCN(C)CC2)cc1	-4.9%	?	8.2µM*	2.91µM*	0.9%	6.51µM*
O=C(NCCN1C(=O)S/C(=C\c2ccc(Cl)cc2)C1=O)C1=COCCO1	-1.1%	0.4%	1.6%	.	3.0%	.
